Test results as given in article PMC5540273 (PLoS ONE, 2017).

Legend:
Conditions in all cases: concentration: 1 μM, replicates: in singlicate; n = 1
ERBB2 = test system: ERBB2
ERBB3 = test system: ERBB3
ERBB4 = test system: ERBB4
ERK1 = test system: T1, ERK1
T1 construct: gene MAPK3

ERK2 = test system: T2, ERK2
T2 construct: gene MAPK1

ERK3 = test system: T3, ERK3
T3 construct: gene MAPK6

ERK4 = test system: T4, ERK4
T4 construct: gene MAPK4

ERK5 = test system: T5, ERK5
T5 construct: gene MAPK7

ERK8 = test system: T6, ERK8
T6 construct: gene MAPK15

ERN1 = test system: ERN1
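Also: KINOMEscan kinase panel screen.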

Row | SMILES | %Inh (ERBB2) | %Inh (ERBB3) | %Inh (ERBB4) | %Inh (ERK1) | %Inh (ERK2) | %Inh (ERK3) | %Inh (ERK4) | %Inh (ERK5) | %Inh (ERK8) | %Inh (ERN1)
1 | Cc1cccc(-c2nc(Nc3ccc4[nH]ncc4c3)c3ccccc3n2)n1 [GW857175] | 0% | 18% | 0% | 0% | 4% | 0% | 9% | 3% | 21% | 35%
2 | O=c1cc(N2CCOCC2)nc2n(Cc3cccc(Cl)c3Cl)ccn12 [GSK2286295] | 0% | 0% | 0% | 0% | 6% | 0% | 27% | 0% | 2% | 0%
3 | Cc1cccc(-c2nc(Nc3ccncc3)c3ccccc3n2)n1 [GW855857] | 7% | 43% | 0% | 0% | 9% | 0% | 7% | 30% | 17% | 0%
4 | Fc1cc(Cl)ccc1Nc1ccnc2cc(-c3ccc(CN4CCCCC4)o3)ccc12 [GW560116] | 1% | 31% | 4% | 0% | 0% | 0% | 8% | 0% | 0% | 0%
5 | O=C(Nc1n[nH]c2nc(-c3nccs3)c(Br)cc12)C1CC1 [SB-742251] | 2% | 19% | 0% | 0% | 11% | 14% | 16% | 0% | 84% | 0%
6 | COc1cc(Nc2nccc(N3CCC(NC(=O)Nc4cc(C)ccc4C)C3)n2)cc(OC)c1OC (stereo not drawn) [GSK1379762] | 11% | 0% | 0% | 9% | 0% | 5% | 4% | 0% | 41% | 15%
7 | Cc1ccccc1-n1cnc2c(N)ncnc21 [SKF-97510] | 0% | 0% | 0% | 0% | 0% | 2% | 0% | 0% | 0% | 0%
8 | Cn1ccc2ncnc(Oc3cccc(C(=O)Nc4ccccc4)c3)c21 | 18% | 18% | 0% | 0% | 21% | 0% | 4% | 5% | 6% | 29%
9 | Cc1cc(-c2ccc3c(c2)CC[C@@H](N[C@@H](C)c2ccccc2)C3)cnc1N.Cl [GW412617] | 0% | 0% | 0% | 0% | 12% | 5% | 0% | 0% | 29% | 0%
10 | O=C(Nc1ccccc1)Nc1cccc(Oc2ccc3nccn3n2)c1 | 38% | 53% | 0% | 0% | 0% | 0% | 0% | 0% | 0% | 0%
11 | O=S(=O)(c1ccc(-c2ccnc3[nH]ccc23)cc1)N1CCCC1 [GSK846226] | 0% | 0% | 0% | 0% | 0% | 11% | 30% | 0% | 0% | 35%
12 | COc1ccc(Nc2nccc(NCCNC(=O)Nc3ccccc3F)n2)cc1 [GSK1379901] | 0% | 0% | 45% | 0% | 0% | 9% | 32% | 0% | 0% | 0%
13 | Cc1cccc(-c2nc(C)cc(Nc3ccncc3)n2)n1 [GSK257997] | 28% | 0% | 30% | 0% | 0% | 19% | 100% | 0% | 0% | 4%
14 | CC(C)(C)c1ccc(C(=O)Nc2cn3cc(-c4cccnc4)ccc3n2)cc1 | 34% | 0% | 1% | 0% | 18% | 14% | 23% | 20% | 16% | 12%
15 | Cc1cccc(-c2nc(Nc3cccc(C(N)=O)c3)c3ccccc3n2)n1 [GW876019] | 23% | 50% | 15% | 0% | 0% | 22% | 0% | 0% | 11% | 17%
16 | O=C(Nc1n[nH]c2nc(-c3nccs3)c(Br)cc12)C1CCCC1 [SB-742609] | 0% | 0% | 0% | 10% | 2% | 0% | 100% | 0% | 60% | 12%
17 | Cc1ccc(NC(=O)Nc2cc(C(C)(C)C)nn2-c2ccccc2)cc1 [GSK1014915] | 36% | 10% | 0% | 0% | 0% | 7% | 26% | 0% | 52% | 0%
18 | C[C@@H]1CCCCN1c1cc(-c2ccc3c(N)n[nH]c3c2)nc(N)n1 [GSK2258759] | 18% | 0% | 12% | 8% | 0% | 5% | 0% | 0% | 0% | 0%
